KAT2A inh – inhibitors of human GCN5L2 histone acetyltransferase; AID 504327; 390,000 tested, 0.21% active; GCN5L2 HAT assay, ThioGlo1 CoA-SH fluorescence; Potency, µM (series often up to 58.9 µM), without a hit: top-dose activity change, negative = inhibition, actives largely listed as inhibitors; Q92830
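GCN5L2 (20nM final) in 50mM HEPES, 0.1mM EDTA pH 7.5, 0.01% Tween-20 was preincubated 15 min at room temperature with compound, then given ThioGlo1 (50uM), H3(1-25) peptide (75uM) and acetyl-CoA (70uM); CoA-thiol fluorescence (Ex340/Em540) was read at 0 and 20 min.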
DT40 TDP1 no CPT – qHTS for Inhibitors of human tyrosyl-DNA phosphodiesterase 1 (TDP1): qHTS in cells in absence of CPT | DT40 Tdp1-/- hTDP1 cells, no CPT, ATP luminescence, 48 h | Potency, µM (highest dose often 46.2 µM), without a hit: top-dose activity change, negative = growth inhibition, most hits filed as inhibitors | 420,000 tested, 15% active | AID 686978, 2013; also: nearly all actives have a fitted effect of over 55% in size
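No-CPT arm: Tdp1-/-;hTDP1 DT40 cells (400/well) plus compounds, incubated ≥48 hr at 37 °C. Readout CellTiter-Glo luminescence.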
PLK1 PBD block – inhibitors of human PLK1 polo-box domain binding; 360,000 tested, 2.8% active; Plk1 PBD binding of FITC phosphopeptide, fluorescence polarization; AID 720504; Potency, µM, for inactives: max response, negative = inhibition, most hits filed as inhibitors; also: series mostly up to about 57 µM; nearly all actives have a fitted effect of over 65% in size
TDP1 inh – inhibitors of human tyrosyl-DNA phosphodiesterase TDP1. Q9NUW8. recombinant TDP1, AlphaScreen DNA substrate cleavage. Potency, µM (doses to about 130 µM), for inactives: at the top dose activity change, negative = inhibition, most hits filed as inhibitors. 350,000 tested, 0.28% active. AID 485290; also: nearly all actives have a fitted effect of over 40% in size
Target sequence (Q9NUW8 whole entry, looked up): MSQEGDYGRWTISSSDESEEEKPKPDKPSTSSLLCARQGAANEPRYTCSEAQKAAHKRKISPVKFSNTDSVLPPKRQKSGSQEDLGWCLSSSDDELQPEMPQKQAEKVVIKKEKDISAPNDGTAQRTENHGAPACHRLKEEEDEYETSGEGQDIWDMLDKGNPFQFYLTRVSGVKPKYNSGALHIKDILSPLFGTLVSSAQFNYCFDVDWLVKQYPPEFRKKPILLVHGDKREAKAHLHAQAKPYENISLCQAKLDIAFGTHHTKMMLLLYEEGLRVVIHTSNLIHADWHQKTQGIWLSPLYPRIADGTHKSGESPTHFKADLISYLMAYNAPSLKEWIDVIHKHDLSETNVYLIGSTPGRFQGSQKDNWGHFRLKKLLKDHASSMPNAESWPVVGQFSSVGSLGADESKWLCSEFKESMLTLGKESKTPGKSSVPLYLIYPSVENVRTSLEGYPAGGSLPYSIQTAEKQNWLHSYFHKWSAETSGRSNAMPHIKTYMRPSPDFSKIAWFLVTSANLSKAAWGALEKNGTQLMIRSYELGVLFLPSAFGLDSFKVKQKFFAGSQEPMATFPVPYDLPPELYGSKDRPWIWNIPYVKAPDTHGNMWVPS
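Recombinant human Tdp1 (E. coli-expressed, 1 nM final) preincubated with compounds 15 min at room temperature, then 5'-biotin/3'-phosphotyrosine-FITC DNA substrate (15 nM final) added for 5 min. AlphaScreen beads (10 ug/ml final) added 10 min; cleavage lowers signal.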
VDR inhibitor – inhibitors of human vitamin D receptor; AID 504847; VDR-SRC2-3 peptide fluorescence polarization, 2 h; 400,000 tested, 0.93% active; Potency, µM, without a hit: max response, negative = inhibition, hits mostly inhibitors
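Reagent solutions, kept cold and dark, are dispensed first; compounds are then pinned in at 23 nl, plates briefly spun, and incubated 2 h at ambient temperature. Inhibition of VDR–SRC2-3 peptide binding is read by fluorescence polarization.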
TDP1 cell CPT – growth inhibition of DT40 Tdp1-/-;hTDP1 cells with camptothecin (screen for TDP1 inhibitors). Potency, µM (doses to about 46.2 µM), without a hit: at the highest dose activity change, negative = growth inhibition, actives largely listed as inhibitors. AID 686979. chicken DT40 Tdp1-/-;hTDP1 cells + 20 nM CPT, ATP luminescence, 48 h. 420,000 tested, 12% active; also: nearly all actives have a fitted effect of over 55% in size
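Chicken DT40 Tdp1-/- cells complemented with human TDP1, 400 cells/well, exposed to compounds plus 20 nM camptothecin for at least 48 h at 37 C; viability read as ATP content by CellTiter-Glo luminescence.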
Numbers without * were called inactive; ? = inconclusive; . = no result shown; [ ] = remark or other dose. In the library only some 18% were active in any assay of this set; here they are far more common. Calls follow the shape of the dose curve; as a rule, active = well fitted curve in the direction sought with a large enough effect; inconclusive = small, poorly fitted or top-dose-only effect, or another doubt; inactive = no such curve, though single readings can be large; an effect the other way counts as inactive or inconclusive. % is scaled to controls: 0 for no effect and ±100 for the full control effect; potency is read from the fitted curve at half-maximal effect.

SMILES	KAT2A inh	DT40 TDP1 no CPT	PLK1 PBD block	TDP1 inh	VDR inhibitor	TDP1 cell CPT
Cn1c(=O)c2c(ncn2CC(=O)Nc2nc(-c3ccccc3Cl)cs2)n(C)c1=O	-12%	-18%	-9%	6%	12%	?
Cc1ccc(S(=O)(=O)c2nnn3c2nc(N2CCC(C(N)=O)CC2)c2cc(Cl)ccc23)cc1C	-11%	5.2µM*	.	4%	-1%	21µM*
Cc1c2cnn(CC(=O)N3CCC4(CC3)OCCO4)c(=O)c2c(C)n1Cc1ccccc1	-13%	?	-4%	11%	?	-7%
Cc1sc2ncnc(N3CCN(S(=O)(=O)c4ccc(Br)cc4)CC3)c2c1C	.	12µM*	0%	.	?	13µM*
C[C@H]1Cn2cnc(C(=O)Nc3ccc(CNC(=O)OC(C)(C)C)cc3)c2C(=O)N1	.	13µM*	-6%	.	.	?
C=CCN1C(=O)NC(=O)/C(=C/C=C/c2ccccc2)C1=O	-25%	23µM*	?	-5%	?	16µM*
Cc1nc2c(C(=O)N3CCC4(CC3)OCCO4)cnn2c(C)c1Cc1cccc(Cl)c1	-4%	?	-1%	-2%	5%	?
COC(=O)/C=C/C(=O)N[C@@H]1CC[C@@]2(O)[C@H]3Cc4ccc(O)c5c4[C@@]2(CCN3CC2CC2)[C@H]1O5	6%	.	.	9%	1%	.
Cc1ccc(-c2cc(C(F)F)n3ncc(C(=O)N4CCc5ccccc5C4)c3n2)cc1	0%	26µM*	-5%	-3%	-14%	?
CCOC(=O)C1(CCc2ccccc2)CCN(Cc2cccc3c2OCO3)CC1	1%	9.2µM*	-7%	.	-4%	?
Nc1c(C(=O)Nc2ccc(OC(F)(F)F)cc2)sc2nc3c(cc12)N1CCC3CC1	-18%	18µM*	.	5%	9%	16µM*
CN(C)C(=O)Oc1ccc(Br)cc1C(=O)Nc1ccc(F)c(Cl)c1	-5%	23µM*	-3%	-1%	5%	23µM*
NC(=O)CNC(=O)[C@H](Cc1ccccc1)NC(=O)[C@H](CCCN=C(N)N)NC(=O)[C@@H](N)Cc1ccc(O)cc1	-10%	.	.	4%	2%	.
CC(=O)OC1CCC23C(=O)OC45CCC(C6=CC(=O)OC6)C4(C)CCC2C5CCC3(O)C1 (stereo not given)	1%	10µM*	.	9%[56.1 µM]	6%	12µM*
Cc1cccc([N+](=O)[O-])c1	-13%	-3%	-3%	0%	-8%	4%
CNP(=O)(Oc1ccccc1)OC12CC3CC(CC(C3)C1)C2 (stereo not given)	-10%	-21%	-21%	3%	-8%	1%
ClC(Br)Br	.	.	.	-4%	.	.
Cc1ccc(NC(=O)c2cc(S(=O)(=O)N3CCOCC3)c(Cl)cc2Cl)cc1	22%	18µM*	.	-9%[12.3 µM]	-11%	?
COC(=O)C1=C(c2ccc(C(C)=O)cc2)C[C@@H]2CC[C@H]1N2C(=O)NCCCOC(C)C	?	-2%	9%	0%	-10%	-8%
C[C@H]1CCCC=CC2C[C@H](O)C[C@@H]2[C@H](O)/C=C\C(=O)O1 (stereo not given in full)	.	.	.	-4%[56.1 µM]	.	.
Cc1cccc(-c2nc3ccc(C(=O)N4CCC5(CC4)OCCO5)cc3nc2-c2cccc(C)c2)c1	-9%	?	-7%	5%	-1%	?
O=C(N=Nc1c(O)[nH]c(=O)[nH]c1=O)C1COc2cc3ccccc3cc2O1 (stereo not given)	-8%	?	?	7%	?	18µM*
COc1ccc(OC(=O)N(C)C[C@H]2OCc3cnnn3CCCC(=O)N([C@H](C)CO)C[C@H]2C)cc1	.	-3%	-6%	.	.	1%
O=S1(=O)NCC2(CC2)CN1Cc1ccccc1	.	-14%	3%	.	.	-7%
Cc1ccc2c(=O)n(-c3cccc(Cl)c3)c(=O)[nH]c2c1	-6%	?	.	-5%[12.3 µM]	-19%	?
SMILES	KAT2A inh	DT40 TDP1 no CPT	PLK1 PBD block	TDP1 inh	VDR inhibitor	TDP1 cell CPT
CN1CCC2(CC1)c1ccccc1-c1ccccc12	.	15µM*	-3%	.	1%	?
Cc1ccc(C(=O)Nc2ccc(S(=O)(=O)N3CCC(c4nc5ccccc5s4)CC3)cc2)cc1	-1%	?	.	9%	-1%	?
O=c1[nH]c2ccccc2n1C1CCN(C(c2cccs2)c2nnnn2Cc2ccccc2)CC1 (stereo not given)	.	15µM*	-5%	.	.	18µM*
O=C(NC(=C(Cl)Cl)P(=O)(c1ccccc1)c1ccccc1)c1ccccc1	4%	-30%	2%	3%	-2%	?
COc1ccc(C(=O)Cn2c(NCCO)nc3ccccc32)cc1	-1%	?	-9%	-1%	12%	16µM*
Cc1cc(/C=C2\C(=O)NC(=O)N(Cc3ccccc3Cl)C2=O)c(C)n1-c1ccc(C(=O)O)cc1	-2%	11%	11µM*	22µM*	?	-2%
CCOP(=O)(c1ccccc1)c1nc(-c2ccc(F)cc2)oc1N1CCCCC1 (stereo not given)	-6%	21µM*	-8%	2%	-1%	13µM*
O=C(O)CNC(=O)[C@@H](CS)Cc1ccccc1	13µM*	.	.	-5%[56.1 µM]	0%	.
CC(=O)Oc1ccc2c3c1O[C@H]1[C@@H](OC(C)=O)C=C[C@H]4[C@@H](C2)N(C)CC[C@@]341	.	?	.	.	.	-28%[92.5 µM]
COC(=O)[C@]1(C)CC[C@@]2(C)CC[C@@]3(C)C4=CC=C5C(=CC(=O)C(O)=C5C)[C@@]4(C)CC[C@@]3(C)C2C1 (stereo not given in full)	-17%	0.73µM*	.	9%[12.3 µM]	3.2µM*	1µM*
COC(=O)C1=C(c2ccc3ccccc3c2)C[C@@H]2CC[C@H]1N2C(=O)N1CCC(O)CC1	-5%	?	11%	1%	-2%	?
N=C(N)c1ccc(CS(=O)(=O)F)cc1	2%	.	.	.	-1%	.
CC(N)C(=O)NC1C2C(=C(O)CC(O)C2O)C(=O)OC1(C)C(Cl)Cl (stereo not given)	.	0.16µM*	-11%	.	-18%	0.18µM*
Cc1ccccc1CCNCc1cc2cccc(C)c2[nH]c1=O	-7%	16µM*	-5%	-8%	-5%	16µM*
CCN1C[C@]2(COC(=O)c3ccccc3N3C(=O)CC(C)C3=O)CC[C@H](OC)[C@@]34C5C[C@@H]6[C@@H](OC)C[C@@](O)(C5[C@H]6OC)[C@](O)([C@@H](OC)C23)[C@@H]14 (stereo not given in full)	-13%	14%	.	4%	2%	4%
CO/C1=C\C(C)=C\[C@@H](C)[C@@H](O)[C@@H](C)C/C(C)=C/C=C\[C@H](OC)C([C@@H](C)[C@@H](O)[C@H](C)[C@@]2(O)C[C@@H](O)[C@H](C)C(C(C)C)O2)OC1=O (stereo not given in full)	18%[2.33 µM]	.	.	7%[3.34 µM]	2%	.
O=S(=O)(c1ccc(Cl)cc1)N1CCC(n2cnc3cc(C(F)(F)F)ccc32)CC1	.	?	-7%	.	-7%	?

Bioassay records (PubChem)
